Test system: Vero E6 infected with SARS-CoV-2
Test: inhibition of SARS-CoV-2 cytopathic effect; higher = more antiviral protection, active = above 15
Settings: 48 h

Measured: inhibition of SARS-CoV-2 cytopathic effect

Cc1ccccc1C(=O)Nc1ccc(C(=O)N2CCCC(O)c3cc(Cl)ccc32)c(C)c1 (stereo not given) [tolvaptan]
inactive: 1 nM 1.52% | 8.33 nM 1.94% | 100 nM 0.74% | 833.33 nM -1.55% | 10000 nM 1.54%

NS(=O)(=O)c1ccc(C(=O)O)cc1 [carzenide]
inactive: 1 nM -1.83% | 8.33 nM -0.09% | 100 nM 0.05% | 833.33 nM 2.39% | 10000 nM -0.52%

CC(=O)N[C@H]1[C@@H](O)[C@H](O)[C@@H](CO)O[C@@H]1O [N-acetylmannosamine]
inactive: 1 nM 0.48% | 8.33 nM -0.18% | 100 nM -0.61% | 833.33 nM -1.2% | 10000 nM 1.32%

C[C@@H](c1ncncc1F)[C@](O)(Cn1cncn1)c1ccc(F)cc1F [voriconazole]
inactive: 1 nM 0.72% | 8.33 nM 2.08% | 100 nM -2.48% | 833.33 nM -0.46% | 10000 nM 1.37%

CC(=O)[C@H]1CC[C@H]2[C@@H]3C[C@H](C)C4=CC(=O)CC[C@]4(C)[C@H]3[C@@H](O)C[C@]12C [medrysone]
inactive: 1 nM -0.04% | 8.33 nM 1.55% | 100 nM -1.22% | 833.33 nM 0.73% | 10000 nM 3.22%

Cc1ccccc1NC(=O)Nc1ccc(CC(=O)N(C)[C@@H](CC(C)C)C(=O)NCC[C@H](NC(=O)[C@@H]2CCCN2S(=O)(=O)c2cc(Cl)cc(Cl)c2)C(=O)O)cc1
inactive: 1 nM -1.88% | 8.33 nM 0.66% | 100 nM -0.65% | 833.33 nM 0.17% | 10000 nM -3.63%

COc1cc(Nc2ncc(F)c(Nc3ccc4c(n3)NC(=O)C(C)(C)O4)n2)cc(OC)c1OC
inactive: 1 nM -3.02% | 8.33 nM -0.43% | 100 nM -2.04% | 833.33 nM -4.61% | 10000 nM -4.19%

O=C(Nc1cc(C(F)(F)F)cc(C(F)(F)F)c1)c1cc(Cl)ccc1O [IKK-2-inhibitor-V]
inactive: 1 nM -4.92% | 8.33 nM -2.65% | 100 nM 1.55% | 833.33 nM 10.7% | 10000 nM 4.63%

NC(=O)C(c1ccccc1)(c1ccccc1)[C@@H]1CCN(CCc2ccc3c(c2)CCO3)C1 [darifenacin]
inactive: 1 nM -1.18% | 8.33 nM 0.61% | 100 nM 2.83% | 833.33 nM 0.42% | 10000 nM -5.65%

O=C(c1ccc(Cl)cc1)N(Cc1ccccc1)C1CCCCC1
inactive: 1 nM -1.58% | 8.33 nM -1.87% | 100 nM 1.24% | 833.33 nM -0.21% | 10000 nM -2.35%

O[C@@H]1[C@H](O)[C@@H](CCl)O[C@H]1n1cnc2c(NC3CC4CCC3C4)ncnc21 (mixture of isomers) [5'-chloro-5'-deoxy-ENBA-(+/-)]
inactive: 1 nM -4.47% | 8.33 nM -2.02% | 100 nM 0.3% | 833.33 nM 3.77% | 10000 nM -3.73%

C[C@@H](Oc1ccc(Cl)cc1)c1ccnc2ncnn12
inactive: 1 nM -0.64% | 8.33 nM 0.02% | 100 nM -0.48% | 833.33 nM -2.21% | 10000 nM -3.4%

O=C(N[C@H]1CCN(C(=O)c2cc(C(F)(F)F)cc(C(F)(F)F)c2)[C@H](Cc2ccc(Cl)cc2)C1)c1ccnc2ccccc12
inactive: 1 nM -1.66% | 8.33 nM -1.32% | 100 nM 1.01% | 833.33 nM 2.87% | 10000 nM 0.89%

CN(C)CCC(c1ccccc1)c1ccccn1 (stereo not given) [pheniramine]
inactive: 1 nM -0.78% | 8.33 nM 3.08% | 100 nM 0.29% | 833.33 nM 2.25% | 10000 nM -0.28%

C=CCN1CCc2cc(O)c(O)cc2[C@H](c2ccccc2)C1
inactive: 1 nM 1.44% | 8.33 nM 0.58% | 100 nM 0.35% | 833.33 nM 0.44% | 10000 nM -2.9%

C[C@@H](N)c1ccc(C(=O)Nc2ccnc3[nH]ccc23)cc1
inactive: 1 nM 0.69% | 8.33 nM -1.06% | 100 nM 0.35% | 833.33 nM -5.51% | 10000 nM -13.4%

CCc1cccc(CC)c1NC(=O)c1nn(C)c2c1CCc1cnc(Nc3ccc(C(=O)NC4CCN(C)CC4)cc3OC(F)(F)F)nc1-2
inactive: 1 nM 1.19% | 8.33 nM 3.71% | 100 nM 1.53% | 833.33 nM 0.13% | 10000 nM 5.39%

CC(C)[C@@H]1CC[C@@H](C)C[C@H]1O [levomenthol]
inactive: 1 nM 0.46% | 8.33 nM -1.68% | 100 nM 1.02% | 833.33 nM 0.09% | 10000 nM -0.2%

[N-]=[N+]=N[C@]1(CO)O[C@@H](n2ccc(N)nc2=O)[C@H](O)[C@@H]1O
inactive: 1 nM -1.63% | 8.33 nM 0.795% | 100 nM 0.87% | 833.33 nM 1.03% | 10000 nM -0.005%

CC1=NN(c2ccc(C)c(C)c2)C(=O)/C1=N\Nc1cccc(-c2cccc(C(=O)O)c2)c1O [eltrombopag]
inactive: 1 nM 2.51% | 8.33 nM 2.25% | 100 nM 2.06% | 833.33 nM 0.59% | 10000 nM 0.99%

N=C(N)N/N=C/c1c(Cl)cccc1Cl [guanaben-acetate]
inactive: 1 nM -2.82% | 8.33 nM -0.46% | 100 nM -3.74% | 833.33 nM -2.55% | 10000 nM -1.82%

CCc1cc(Cl)c(OC)c(C(=O)NC[C@@H]2CCCN2CC)c1O [eticlopride]
inactive: 1 nM -0.43% | 8.33 nM -0.67% | 100 nM 1.17% | 833.33 nM 0.92% | 10000 nM 3.78%

CN1CCCN(C(c2ccccc2)c2ccc(Cl)cc2)CC1 (stereo not given) [homochlorcyclizine]
inactive: 1 nM 2.1% | 8.33 nM 1.84% | 100 nM 1.43% | 833.33 nM -2.39% | 10000 nM -1.32%

COc1ccc(/C=C/CCCCOc2ccc(C(=O)c3cccc(C(=O)O)c3)cc2CCC(=O)O)cc1
inactive: 1 nM 2.26% | 8.33 nM 1.45% | 100 nM 0.3% | 833.33 nM -3.65% | 10000 nM -3.88%

COC(=O)[C@H](Cc1ccccc1)NC(=O)[C@@H](N)CC(=O)O [aspartame]
inactive: 1 nM -0.23% | 8.33 nM -0.6% | 100 nM 0.53% | 833.33 nM -1.78% | 10000 nM 0.85%

Cc1ccc2nc(N)[nH]c(=O)c2c1Sc1ccncc1 [nolatrexed]
inactive: 1 nM 0.89% | 8.33 nM 3.11% | 100 nM 1.17% | 833.33 nM 2.04% | 10000 nM -2.82%

Reference: the supplement of paper PMC13380429
